Many of the other results were omitted from the sample, so hits are more common in it than they were.
KDM5B inh: blocks human KDM5B histone demethylase activity. KDM5B demethylase, FDH-coupled NADH fluorescence (FDH is formaldehyde dehydrogenase). Potency, µM (doses to about 57.7 µM), usual class: inhibitors. actives 2.6% (n = 220,000); active = well fitted inhibition curve with a large enough effect; also: 0% is about no effect; nearly all actives have a fitted effect of over 70% in size
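Inhibition is measured as reduced NADH fluorescence generation from FDH coupling to formaldehyde release. Truncated KDM5BΔAP at 200 nM final acts on H3K4me3 peptide (12.5 µM in substrate mix) in pH 7.5 HEPES buffer with Tween-20, 30 min, room temperature.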
The depositor's hits bear a star; i = inactive. Potency is read from the fitted curve at half-maximal effect.

SMILES	KDM5B inh
O=C(NC1C=CS(=O)(=O)C1)c1ccc2nc(-c3ccc(F)cc3)cn2c1 (centres undefined)	25µM*
Cc1ccc(C(=O)N2CCCC3(C2)Nc2cccnc2NC3=NCc2ccccc2)cn1 (centres undefined)	28µM*
N#Cc1nccnc1N1CCN(C2CCC3(CCNCC3)CC2)CC1	22µM*
COc1cccc(C(=O)N2CC(Oc3ccccc3-c3nc(-c4cnccn4)no3)C2)c1	i
CNC(=O)NC(=O)C(C)Nc1cccc(Cl)c1C (centres undefined)	i
CCOc1ccc2c(c1)cc(C(=O)Nc1cc(C)ccc1F)n2C	i
O=c1ncn(Cc2ccccc2)c2ccc(-c3ccc(F)cc3F)nc12	28µM*
CCOc1ccc(-c2ccnc(-c3ncccn3)n2)cc1C(=O)O	i
COCc1cc(N2CCc3onc(-c4cccc5ccccc45)c3C2)ncn1	28µM*
CCC(C(=O)NCc1ccc(OC)cc1)c1ccccc1 (centres undefined)	i
Cc1cc(C[C@@H]2COC[C@@H]2NC(=O)CCc2nc(-c3ccccc3C)no2)on1	i
COc1ccc2c(c1)CCCN2C(=O)c1cc2ccc(C)cc2nc1C	i
O=C(Nc1ccc2c3c(cccc13)CC2)c1ccc(F)cc1	i
COc1ccc(CCNC(=O)c2nc(SCc3ccccc3F)ncc2Cl)cc1OC	i
O=C(O)CC1(CNS(=O)(=O)c2ccc(Cl)cc2)CCCCC1	i
CCOc1ccc(-c2cc3c(=O)n(CC(=O)NCc4ccc(C)cc4)ccn3n2)cc1	i
O=C(CSc1nc(=O)n(Cc2ccncc2)c2c1CCC2)N1CCCCC1	i
Cc1noc2nc(-c3ccc(F)cc3)cc(C(=O)NCc3ccc(N4CCOCC4)nc3)c12	i
CC(=O)NCCNC(=O)[C@@H]1Cc2cn(Cc3c(C)noc3C)c3cccc(c23)[C@H](CC(C)C)N1	i
O=C(COc1ccc(F)cc1)NCC(=O)N1CCN(c2ccccn2)CC1	25µM*
C(=N\N=C(c1ccccc1)c1ccccc1)/c1ccsc1	i
COC(=O)CNC(=O)Cn1ccc2ccc(OCc3ccccc3)cc21	i
Cc1ccc(NC(=S)Nc2ccccc2)nc1	i
CCOC(=O)C1CCCN(C(=O)c2ccc3c(c2)[nH]c(=O)c(=O)n3CC)C1 (centres undefined)	i
CCc1noc(-c2ccn3c(CNC(=O)c4ccccc4F)nnc3c2)n1	i
SMILES	KDM5B inh
COCCCNC(=O)c1cn2ccnc(-c3ccc(OC)cc3)c2n1	25µM*
COc1ccc(CNC(=O)Cn2c(=O)nc(-c3ccccc3F)c3cc(Cl)ccc32)cc1	i
Cc1cccc(N2CCN(C(=O)c3noc(-c4ccc[nH]c4=O)n3)CC2)c1C	28µM*
CC(C)NC(=O)c1ccc(F)cc1	i
O=C(NCCc1ccccn1)c1ccc2ccccc2c1	i
CN1CC(=O)N(c2ccccc2)Cc2c1ncnc2N1CCC(O)CC1	i
Cc1cc(C(=O)N2CC(N(CC(C)C)C3CCOCC3)C2)nn1C	i
CCc1noc(-c2cn(C3CCN(C(=O)COc4cccc(C)c4)CC3)nn2)n1	i
CCc1noc(-c2ccn3c(CNC(=O)c4cc(F)ccc4Cl)nnc3c2)n1	28µM*
O[C@@H]1CCN(c2nccc(C3(c4ccccc4Cl)CCNCC3)n2)C1	28µM*
CN1CCN(c2ccc(-c3noc([C@@H]4CCCN4CCCc4ccccc4)n3)cn2)CC1	32µM*
COCCNC(=O)N1CCc2nc(N3CCN(C)CC3)[nH]c(=O)c2CC1	i
O=C1CSc2ccc(C(=O)NCCc3cccnc3)cc2N1	i
C/C(=N/Nc1ccc(S(N)(=O)=O)cc1[N+](=O)[O-])c1ccc(C(C)(C)C)cc1	i
CC(=O)NCCC(=O)N1CCOc2c(O)cc(-c3cccc(Cl)c3)cc2C1	i
COc1ccc(-c2nc(-c3ccccc3)nc3c2CN(C(=O)c2ccc(C(F)(F)F)cc2)CC3)cc1	i
COc1ccc(C(=O)N2CCC3(C2)C(=NC2CCCC2)NC(=O)N3c2cccnc2)cc1 (centres undefined)	i
CC(NC(=O)CNC(=O)C1CCC(CNS(=O)(=O)c2ccc(Cl)cc2)CC1)c1ccccc1 (centres undefined)	i
O=C(Nc1ccc(C2(C(=O)N3CCN(c4ccccn4)CC3)CCC2)cc1)C1CC1	18µM*
O=C(O)CC(O)(c1ccccc1)c1ccccc1	i
O=C(NC1CCCCC1)c1cc2n(n1)CC(c1ccc(Cl)cc1)OC2 (centres undefined)	i
COc1ccccc1CC(=O)N1CCCc2ncc(C(=O)Nc3ccccc3C)cc21	i
COCCOC1CN(C2CCN(C(=O)c3ccc(C)s3)CC2)C12CCCCC2 (centres undefined)	i
O=C(OCC1C(COC(=O)c2ccco2)C1(Cl)Cl)c1ccco1 (centres undefined)	i
CCN(CC1CCN(C2CCN(C)CC2)CC1)C(=O)c1ccc(-c2ccccc2)cc1	i
SMILES	KDM5B inh
COC(=O)C(C)(C)NC(=O)CCNC(=O)C1CCCC1	i
COc1ccc(CN(C(=O)c2ccco2)c2ccc(CC(=O)NCCc3ccccc3)cc2)cc1	i
Cc1ccc(NC(=O)c2cnc(N3CCCCC3)c3ccccc23)c(C)c1	i
CCn1nc(C(=O)NCc2ccco2)c2ccccc2c1=O	i
Cc1cccc(C(=O)OCc2nc(N)c3ccccc3n2)c1	i
CCC(CO)Nc1ncnc2c1CN(C1CCCNCC1)C(=O)CN2C (centres undefined)	i
NNc1ccccc1Br	i
COc1ccc(C(C)NC(=O)Cc2ccsc2)cc1F (centres undefined)	i
CCOC(=O)N1CCN(C(=O)CN(c2cccc(F)c2)S(C)(=O)=O)CC1	i
COCc1nc(CCNC(=O)C(C)c2ccccc2)no1 (centres undefined)	i
Cc1cc2cc(-c3c(C)noc3C)nc(NC3CCN(C)CC3)c2o1	i
O=C(c1ccccc1Cl)N1CCN(C(=O)c2nnn3c2COC(c2ccccc2)C3)CC1 (centres undefined)	i
Cc1ccc(C(=O)NCCc2cccnc2)cc1	i
CC(C(=O)NC(=O)NC12CC3CC(CC(C3)C1)C2)N1CCN(c2oc(-c3ccco3)nc2C#N)CC1 (centres undefined)	i
CCC(C(=O)NCc1nnc2c(-c3nc(C)no3)cccn12)c1ccccc1 (centres undefined)	32µM*
COc1ccc(-c2ccc3nnc(CNC(=O)c4ccc(C)c(C)c4)n3n2)cc1	25µM*
CCCCOc1ccc(C(=O)Nc2cccc3ccc(C)nc23)cc1	i
COc1ccc(-c2nc(CSc3nc4c(=O)[nH]cnc4n3C)c(C)o2)cc1OC	i
CCNC(=O)N1CCc2c(sc3ncnc(N(C)C)c23)C1	i
CC(Sc1nnc(N2CCCC2)n1-c1ccccc1Cl)c1nnc(-c2cccs2)o1 (centres undefined)	i
CN(c1ccc(Cl)c(Cl)c1)C1CNC1	i
Cc1ccc(CC2C(=O)N(C)c3ccc(Br)cc32)cc1 (centres undefined)	i
CCC(C)NS(=O)(=O)c1ccc(N2C(=O)CCS2(=O)=O)cc1 (centres undefined)	i
S=C(NCc1ccc(Cl)cc1)Nc1ccc2ccccc2c1	i
Cc1ccc(NC(=O)c2nc3ccccc3nc2N2CCCC2)c(C)c1	i
COc1cc2c(cc1OC)C(C[C@H]1CN(C(=O)CCc3ccccc3)CC[C@H]1CC(=O)O)=NCC2	i
CC1CCN(C(=O)c2ccc(-c3ccc(N4CCSCC4)nc3)cc2)CC1	28µM*
C=C(C)CN1CCN(c2nc3c(c(=O)[nH]c(=O)n3C)n2Cc2ccc(F)cc2)CC1	i
COc1cc2c(cc1OC)C(C[C@H]1CN(C(=O)c3cccs3)CC[C@H]1CC(=O)O)=NCC2	i
